TrxR1 substrate: qHTS Assay for Substrates of Mammalian Selenoprotein Thioredoxin Reductase 1 (TrxR1): qHTS. actives 0.01% (n = 390,000). purified TrxR1 substrate turnover, NADPH consumption readout. Thioredoxin reductase 1, cytoplasmic (Rattus norvegicus), O89049. Potency, µM (series often up to 114 µM), inactives show top-dose activity change, negative = substrate turnover; note: potency is the fitted concentration of half-maximal effect; nearly all actives have a fitted effect of over 50% in size
Target sequence (O89049 whole entry, looked up): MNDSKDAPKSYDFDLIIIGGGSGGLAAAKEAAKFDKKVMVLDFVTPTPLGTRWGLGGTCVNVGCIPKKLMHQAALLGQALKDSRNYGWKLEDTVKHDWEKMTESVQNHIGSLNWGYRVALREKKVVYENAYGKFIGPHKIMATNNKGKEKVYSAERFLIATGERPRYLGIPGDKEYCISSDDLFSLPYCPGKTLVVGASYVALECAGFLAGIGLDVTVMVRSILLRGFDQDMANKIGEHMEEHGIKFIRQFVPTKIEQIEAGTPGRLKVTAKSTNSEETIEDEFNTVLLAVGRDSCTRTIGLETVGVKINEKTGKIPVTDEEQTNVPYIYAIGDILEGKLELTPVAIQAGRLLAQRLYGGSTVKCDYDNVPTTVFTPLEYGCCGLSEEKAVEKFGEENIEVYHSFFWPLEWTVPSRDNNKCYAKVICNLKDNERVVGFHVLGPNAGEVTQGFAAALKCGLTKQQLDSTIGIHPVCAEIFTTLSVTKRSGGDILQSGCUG
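Rat TrxR1, dispensed at 90 nM, was prereduced with 400 uM NADPH (final) for 5 min at ~22 deg C, then incubated with compound 15 min before 400 uM selenite. A first-read NADPH fluorescence drop versus no-compound background flagged substrates.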
TrxR1 inh: qHTS Assay for Inhibitors of Mammalian Selenoprotein Thioredoxin Reductase 1 (TrxR1): qHTS; actives 1% (n = 390,000); Potency, µM (series often up to 114 µM), for the others: top-dose activity change, negative = inhibition, usual class: inhibitors; recombinant rTrxR1, NADPH fluorescence consumption, selenite substrate; Thioredoxin reductase 1, cytoplasmic (Rattus norvegicus), O89049; note: potency is the fitted concentration of half-maximal effect; nearly all actives have a fitted effect of over 65% in size
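Rat TrxR1 (90 nM in the dispensed reagent) was pre-reduced with 400 uM NADPH for 5 min at room temperature, then incubated with compound for 15 min. After 400 uM selenite was added, NADPH fluorescence (Ex 340/Em 450 nm) was followed for 8 min.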
IDH1 R132H inh: qHTS for Inhibitors of mutant isocitrate dehydrogenase 1 (IDH1): qHTS. Isocitrate dehydrogenase [NADP] cytoplasmic (Homo sapiens), O75874. IDH1-R132H enzyme, NADPH consumption, diaphorase/resazurin fluorescence. Potency, µM (highest dose often 76.6 µM), for the others: at the highest dose activity change, negative = inhibition, most hits filed as inhibitors. actives 0.093% (n = 390,000). AID 602179, 2012; note: potency is the fitted concentration of half-maximal effect; nearly all actives have a fitted effect of over 65% in size
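IDH1-R132H (0.5 ug/mL) preincubated 30 min with compound, then NADPH (0.016 mM) and alpha-KG (2 mM) added; 80 min at RT, pH 7.5. Remaining NADPH coupled via diaphorase/resazurin to fluorescence (540/590 nm); concentration-response curves normalized to no-enzyme control.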
Eya2 inh: qHTS Assay for Inhibitors of the Phosphatase Activity of Eya2; Protein phosphatase EYA2 (Homo sapiens), O00167; recombinant Eya2, OMFP fluorescence dephosphorylation (OMFP is methylfluorescein phosphate); Potency, µM (doses to about 76.9 µM), for inactives: top-dose activity, negative = inhibition, hits mostly inhibitors; actives 0.006% (n = 330,000); AID 488837, 2010; note: potency is the fitted concentration of half-maximal effect
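Eya2 (0.2 uM) preincubated 10 min at ambient with compound, then OMFP substrate added at 50 uM; 10 min reaction in 50 mM HEPES pH 7.5, 50 mM NaCl, 5 uM MgCl2, 0.05% BSA, 1 mM DTT. Fluorescence read at Ex 485/Em 525 nm.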
FBPA coupling cs: qHTS Assay for Inhibitors of Fructose-1,6-bisphosphate Aldolase from Giardia Lamblia: Coupling assay counterscreen; coupling enzyme system counterscreen, AmpLite Red fluorescence; activity change, negative = inhibition, % at 58.2 µM, hits read low; actives 0.67% (n = 290,000); in the data active = activity change below about -30%
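Coupling enzymes only (glyceraldehyde-3-phosphate) + compound, at 57.5 uM final, 10 min RT; add substrate/coupling/AmpLite Red mix, 20 min RT; fluorescence ex 525/em 598 nm. Actives flag coupling-system interference.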
* hit, by the source's call; [ ] = remark or other dose. This is a sample that favours compounds with a hit; in the whole collection about 1.5% have one here. Unless noted, calls come from the whole dose curve; as a rule, active = well fitted curve in the direction sought with a large enough effect; inconclusive = small, poorly fitted or top-dose-only effect, or another doubt; inactive = no such curve, though single readings can be large; an effect the other way counts as inactive or inconclusive. % is set by controls: 0 for no effect and ±100 for the full control effect.

Screening COc1ccc(Cl)c(Cn2cnc3c(cnn3C(C)(C)C)c2=O)c1 returned TrxR1 substrate -4.3% and TrxR1 inh -6.9%.
For CCN1CCc2c(sc(N)c2C#N)C1 the results were TrxR1 substrate 17.2%[57.1 µM], TrxR1 inh 21.1%[57.1 µM], IDH1 R132H inh 9.9%, Eya2 inh 5.5% and FBPA coupling cs -18.4.
Screening COc1cc(C2(c3ccc(O)c(OC)c3)C(=O)N(C)c3ccc(Br)cc32)ccc1O returned TrxR1 substrate -1.0%, TrxR1 inh 17.2% and IDH1 R132H inh -12.6%.
`CCN(CC)c1cc(C)c(/C=C/c2ccnc3ccccc23)cc1C` gave TrxR1 substrate -8.1% and TrxR1 inh 4.1%.
`Oc1c(C(c2ccccc2Cl)N2CCCC2)ccc2cccnc12` (centres undefined) gave TrxR1 substrate -2.2%, TrxR1 inh 7.08µM*, IDH1 R132H inh -15.5%, Eya2 inh 8.9% and FBPA coupling cs -6.2.
Screening Cn1c(NC(=O)/C=C\c2ccccc2)cc(=O)n(C)c1=O returned TrxR1 substrate -14.3%, TrxR1 inh 10.7%[57.1 µM], IDH1 R132H inh 1.2%, Eya2 inh -6.4% and FBPA coupling cs 0.0.
O=C(Cc1ccccc1)Nc1sc2c(c1C(=O)Nc1ccccc1)CCCCC2 was read as TrxR1 substrate -3.8%, TrxR1 inh 39.8µM* and IDH1 R132H inh 30.7%.
For CC(C)(C)n1ncc2c(=O)n(Cc3cccc(F)c3)cnc21 the results were TrxR1 substrate -2.5% and TrxR1 inh 7.9%.
For Cc1nnnn1/C(=C\c1ccccc1)C(=O)OCC(=O)NC1CCCCC1 the results were TrxR1 substrate -3.1%, TrxR1 inh inconclusive, IDH1 R132H inh 1.2% and Eya2 inh 16.3%.
For COC(=O)C1=C(C(=O)OC)[C@@H]2N(C)c3ccccc3[C@@]23C[C@@H](C(=O)OC)N(S(=O)(=O)c2ccc([N+](=O)[O-])cc2)C3=N1 the results were FBPA coupling cs -6.1.
Screening COc1ccc(-c2nc(CCl)cs2)cc1 returned TrxR1 substrate 3.9%, TrxR1 inh -0.2%, IDH1 R132H inh -3.8%, Eya2 inh -18.1% and FBPA coupling cs 0.7.
`CN(C)S(=O)(=O)c1ccc(C(=O)/C=C/c2cccnc2)cc1` gave TrxR1 substrate 3.4%[57.1 µM], TrxR1 inh 8.91µM*, IDH1 R132H inh -3.2%, Eya2 inh -6.0% and FBPA coupling cs 1.0.
For Cc1cc(Cl)ccc1OCC(=O)N(Cc1ccco1)c1c(N)n(Cc2ccccc2)c(=O)[nH]c1=O the results were TrxR1 substrate -2.8%, TrxR1 inh 50.1µM* and IDH1 R132H inh -16.5%.
O=C1C2C3C=CC(C3)C2C(=O)N1c1ccccc1 (centres undefined) was read as TrxR1 substrate -5.4%, TrxR1 inh -11.0%, IDH1 R132H inh 9.4%, Eya2 inh 11.9% and FBPA coupling cs -0.6.
O=C(NCC1CCCCC1)c1nnc(C(=O)NCC2CCCCC2)c2c1[nH]c1ccccc12 was read as FBPA coupling cs 2.2.
Screening O=c1c2ccccc2nc(/C=C/c2ccccc2)n1CCc1ccccc1 returned TrxR1 substrate -8.8%, TrxR1 inh -13.8%, IDH1 R132H inh 3.0%, Eya2 inh -1.0% and FBPA coupling cs -0.2.
`CC[C@@]1(c2cccc(C)c2)C(=O)N(C(=O)OC)N1C(=O)OC` gave TrxR1 substrate 4.5%, TrxR1 inh 2µM*, IDH1 R132H inh -1.2%, Eya2 inh -3.1% and FBPA coupling cs -0.8.
Screening CCc1c(C)sc(NC(=O)c2noc(C)c2[N+](=O)[O-])c1C#N returned TrxR1 substrate -8.7%, TrxR1 inh 12.6µM*, IDH1 R132H inh -1.0%, Eya2 inh -18.0% and FBPA coupling cs -5.0.
`C=C1C(=O)[C@@]23[C@H](O)C[C@@H]4C(C)(C)CC[C@H](O)[C@@]4(C)[C@@H]2CC[C@@H]1[C@H]3O` gave TrxR1 substrate 3.3%, TrxR1 inh 14.1µM*, IDH1 R132H inh -1.1%[38.3 µM], Eya2 inh 1.7% and FBPA coupling cs 6.2.
CC1Oc2ccccc2C=C1/C=C1/SC(N2CCOCC2)=NC1=O (centres undefined) was read as TrxR1 substrate -4.7%, TrxR1 inh inconclusive, IDH1 R132H inh 4.6%, Eya2 inh 9.1% and FBPA coupling cs -43.6*.
Screening O=C(O)C(S)[C@@H](S)C(=O)O (some centres undefined) returned FBPA coupling cs 0.4.
For CC1=CC23C(=O)C(C=C(CO)[C@@H](O)[C@]2(O)[C@H]1O)[C@H]1[C@@H](C[C@H]3C)C1(C)C (some centres undefined) the results were FBPA coupling cs 0.4.
O=C(CCN1CCC(c2ccccc2)C1)c1ccc2c(c1)OCCO2 (centres undefined) was read as TrxR1 substrate 2.8%, TrxR1 inh 0.282µM*, IDH1 R132H inh -7.0%, Eya2 inh -4.4% and FBPA coupling cs 1.2.
Screening CC1(C)OCC(CSC2=C(SCC3COC(C)(C)O3)C(=O)c3ncccc3C2=O)O1 (centres undefined) returned FBPA coupling cs -87.1*.
Screening COn1c(C)c(C(C)=O)c2c3nonc3ccc21 returned TrxR1 substrate 9.1%[57.1 µM], TrxR1 inh 13.1%[57.1 µM], IDH1 R132H inh 0.6%, Eya2 inh 13.4% and FBPA coupling cs -47.2*.
For CCC(C)S(=O)(=O)c1oc(-c2ccc(F)cc2)nc1S(=O)(=O)c1ccc(F)cc1 (centres undefined) the results were TrxR1 substrate 11.8%, TrxR1 inh 2µM* and IDH1 R132H inh 5.9%.
For Cc1ccc(S(=O)(=O)/N=C2\C=C(Nc3cccc(C(=O)O)c3)C(=O)c3ccccc32)c(C)c1 the results were TrxR1 substrate -13.4%, TrxR1 inh -15.6%, IDH1 R132H inh 9.0%, Eya2 inh -14.5% and FBPA coupling cs -42.6*.
`Nc1c(N(CCO)C(=O)/C=C/c2ccco2)c(=O)[nH]c(=O)n1Cc1ccccc1` gave TrxR1 substrate -5.6%, TrxR1 inh 20µM*, IDH1 R132H inh 0.2%, Eya2 inh -7.9% and FBPA coupling cs 1.0.
`COc1cc2nc(Cl)nc(NC(C)C)c2cc1OC` gave TrxR1 substrate -16.9% and TrxR1 inh inconclusive.
Screening O=C(OCc1ccco1)c1ccc(S(=O)(=O)N2CCCCC2)cc1 returned TrxR1 substrate 2.3%[57.1 µM], TrxR1 inh 17.8µM*, IDH1 R132H inh 1.3%, Eya2 inh 5.1% and FBPA coupling cs 0.6.
For CCOC(=O)c1c(-c2ccsc2)csc1N the results were TrxR1 substrate -2.4%, TrxR1 inh 14.5%, IDH1 R132H inh 4.0%, Eya2 inh -8.3% and FBPA coupling cs -33.7*.
For COc1ccc(Cn2c(C3CC3)nc3ccc(NC(C)=O)cc3c2=O)cc1 the results were TrxR1 substrate 3.9%, TrxR1 inh 2.2%, IDH1 R132H inh 4.1%, Eya2 inh 1.3% and FBPA coupling cs -0.3.
For COCCn1nnnc1C(c1cc2cc(C)ccc2[nH]c1=O)N1CCCCCC1 (centres undefined) the results were TrxR1 substrate 5.9%, TrxR1 inh 4.47µM*, IDH1 R132H inh -1.0%, Eya2 inh 6.3% and FBPA coupling cs -7.5.
